# Laboratory results: PubChem BioAssay AID602292 (National Center for Advancing Translational Sciences (NCATS), 2012)
# Among all 1,300 compounds or so, about 380 (29%) were called active. About 37% were inconclusive and are not listed. Calls come from the whole dose curve; as a rule, active = well fitted inhibition curve with a large enough effect; inconclusive = small, poorly fitted or top-dose-only effect; inactive = flat fitted curve, though single readings scatter. This is one part of the list. Where a call stands in place of a potency, no number is given.
# Molecular target: Thyrotropin receptor (Homo sapiens) (UniProt P16473)
# Sequence (P16473 whole entry, looked up): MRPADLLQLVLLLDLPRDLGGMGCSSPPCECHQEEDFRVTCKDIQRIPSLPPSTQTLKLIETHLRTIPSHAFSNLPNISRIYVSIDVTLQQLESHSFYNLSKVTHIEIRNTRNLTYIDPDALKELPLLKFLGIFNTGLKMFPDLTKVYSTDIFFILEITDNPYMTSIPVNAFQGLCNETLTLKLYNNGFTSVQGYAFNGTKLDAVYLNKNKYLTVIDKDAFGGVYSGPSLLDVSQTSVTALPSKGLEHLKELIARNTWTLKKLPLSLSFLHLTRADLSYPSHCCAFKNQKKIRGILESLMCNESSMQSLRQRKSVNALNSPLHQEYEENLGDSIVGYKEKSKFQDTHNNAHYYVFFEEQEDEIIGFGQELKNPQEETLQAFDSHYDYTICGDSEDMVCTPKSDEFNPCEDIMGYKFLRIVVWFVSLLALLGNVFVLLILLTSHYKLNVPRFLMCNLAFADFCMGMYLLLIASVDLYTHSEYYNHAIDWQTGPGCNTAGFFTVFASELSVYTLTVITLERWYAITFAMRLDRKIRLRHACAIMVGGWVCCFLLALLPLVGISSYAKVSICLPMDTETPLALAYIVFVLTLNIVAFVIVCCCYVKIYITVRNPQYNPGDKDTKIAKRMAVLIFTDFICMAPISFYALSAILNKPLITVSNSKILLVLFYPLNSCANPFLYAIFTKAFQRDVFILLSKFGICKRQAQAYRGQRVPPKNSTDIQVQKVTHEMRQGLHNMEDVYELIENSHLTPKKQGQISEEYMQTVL
# Assay: qHTS for antagonists of the Thyroid Stimulation Hormone Receptor: Hit Validation in Primary Screen; note: nearly all actives have a fitted effect of over 80% in size
# Conditions: TSHR-expressing cells, cAMP antagonist mode; series mostly up to 58 µM
# Procedure, shortened: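 TSHR-expressing cells were pretreated with compound, then stimulated with TSH at EC80 (4nM final) for 2 hours at 37 deg C. Cellular cAMP measured by competitive HTRF (anti-cAMP cryptate, cAMP-d2) after 30 min at room temperature.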
# Potency is the fitted concentration of half-maximal effect.
row,SMILES,Potency
1,CCS(=O)(=O)c1ccc(C(=O)Nc2ccccc2)c(Cl)c1Cl,inactive
2,Cc1ccc(F)cc1CNC(=O)c1cc(COc2ccc3ncccc3c2)on1,21.3 µM (active)
3,COC(=O)c1ccc(C2C(Oc3ccccc3C)C(=O)N2CCc2ccc(OC)c(OC)c2)cc1 (stereo not drawn),inactive
4,COc1ccc(CNC(=O)C2CCCN2C(=O)NCc2ccccc2)cc1 (stereo not drawn),inactive
5,CN(C)c1ccc(N/C=C/C(=O)C(F)(F)F)cc1,inactive
6,Cc1c(Nc2cc(Cl)c3nonc3c2[N+](=O)[O-])c(=O)n(-c2ccccc2)n1C,26.9 µM (active)
7,CC1CCN(Cc2c(C(=O)N/N=C/c3cc(Cl)ccc3O)nnn2-c2nonc2N)CC1,inactive
8,COc1ccc(Br)cc1/C=N/NC(=O)CN1CCCCC1,inactive
9,O=C(Nc1nc(-c2cccs2)c(-c2cccs2)s1)C1CCCC1,19 µM (active)
10,CC(=O)N(C)c1ccc(N=NC2C(=O)N(C(N)=S)N=C2C)cc1 (stereo not drawn),inactive
11,COc1cc2c(cc1OC)CN(C(=S)NC(=O)c1ccccc1)CC2,inactive
12,Cc1ccc(OC(F)F)c(NC(=O)Nc2cccc(C(F)(F)F)c2)c1,26.9 µM (active)
13,O=[N+]([O-])c1cc(Br)c(O)c(/C=N/Nc2nnnn2-c2cccc3ccccc23)c1,7.57 µM (active)
14,Cc1ccc(CN2C(=O)c3ccccc3Sc3ccc(C(=O)NCCCN4CCOCC4)cc32)cc1,inactive
15,CC1CCCN(S(=O)(=O)c2csc(C(N)=O)c2)C1 (stereo not drawn),inactive
16,Cc1nn(-c2ccccc2)c(C)c1NC(=O)COc1ccc(Br)cc1Cl,23.9 µM (active)
17,COc1ccc(NC(=O)/C(Cl)=C(/Cl)S(=O)Cc2ccc(Cl)cc2)cn1 (stereo not drawn),30.1 µM (active)
18,CCC(=O)OCCNc1cc(Sc2nc3ccccc3[nH]2)c2nonc2c1[N+](=O)[O-],23.9 µM (active)
19,CC(=O)c1ccc(NC(=O)C(C)N(C)CC(=O)Nc2ccc(N3CCOCC3)cc2)cc1 (stereo not drawn),inactive
20,Cc1ccc(/C=N/n2c(COc3ccccc3)n[nH]c2=S)s1,inactive
21,O=C(Nc1ccc(Cl)c(Cl)c1)Nc1ccccc1O,21.3 µM (active)
22,COc1ccc(NC(=O)CSc2nc3[nH]c(=O)[nH]c(=O)c3s2)cc1OC,inactive
23,COc1ccccc1C1CCN(c2cc(O)ccc2[N+](=O)[O-])CC1,37.9 µM (active)
24,COC(=O)c1ccc(NC(=O)c2ccccc2)o1,inactive

row,SMILES,Potency
1,O=C1C=C(c2ccc(Cl)c(C(F)(F)F)c2)C[C@@H](c2ccc(Cl)cc2)C1,inactive
2,Cc1ccc(CNC(=O)CCNC(=O)N2CCn3c2nc2ccccc23)cc1,inactive
3,Cc1cc(C)n(C(=O)/C(C#N)=N/Nc2cc(Cl)cc(Cl)c2)n1,4.78 µM (active)
4,O=C(Nc1ccc(S(=O)(=O)N2CCCCC2)cc1)c1ccc(CN2CCOCC2)cc1,23.9 µM (active)
5,NS(=O)(=O)c1ccc(CCNC(=O)c2cc3ccccc3s2)cc1,inactive
6,COCCNc1cnn(-c2ccccc2)c(=O)c1Cl,inactive
7,O=C(Nc1nc(-c2ccccc2)cs1)c1ccccc1NS(=O)(=O)c1ccc(F)cc1,3.38 µM (active)
8,COc1ccc(/C=N/n2c(C)nnc2C)c(OC)c1OC,inactive
9,Cc1ccc(SCC(=O)NCc2ccccc2C)cc1,inactive
10,O=C(Nc1ccncc1)C1CCN(S(=O)(=O)c2cccc(C(F)(F)F)c2)CC1,inactive
11,Cc1ccc(N2C(=O)C3C4C=CC(CC4)C3C2=O)cc1Cl (stereo not drawn),inactive
12,COc1cc(NS(=O)(=O)c2ccc(C)cc2C)cc(OC)c1OC,37.9 µM (active)
13,CCCN1C(=O)c2ccc(C(=O)Nc3cc(C)ccc3O)cc2C1=O,inactive
14,O=C(Nc1ccc([N+](=O)[O-])cc1Cl)c1cc(Cl)ccc1O,0.338 µM (active)
15,O=C(Nc1cccc(Cl)c1)Nc1ccc(Br)cc1F,21.3 µM (active)
16,CN(Cc1ccccc1)S(=O)(=O)c1ccc(OCC(=O)NCc2ccccn2)cc1,inactive
17,CC[n+]1ccc(/C=C/c2ccc(N(C)C)cc2)c2ccccc21,26.9 µM (active)
18,O=C(NCCS(=O)(=O)N1CCN(c2ccccc2)CC1)C1CC(=O)N(c2ccccc2)C1 (stereo not drawn),inactive
19,C(=N\N1CCN(Cc2cccc3ccccc23)CC1)/c1cccnc1,inactive
20,COc1ccc2cc(/C=C3\SC(=S)NC3=O)c(N3CCOCC3)nc2c1,3.38 µM (active)
21,O=C(COc1cccc2ccccc12)Nc1ccc(Cl)cc1C(=O)O,4.78 µM (active)
22,CCOC(=O)c1cccc(OCC(O)CNCCOc2ccccc2F)c1 (stereo not drawn),inactive
23,CCCCNc1c(-c2cccc(-c3ccc(OC)cc3)c2)nc2ccc(C)cn12,37.9 µM (active)
24,O=[N+]([O-])c1ccc(Sc2cccc[n+]2[O-])c2nonc12,8.49 µM (active)

row,SMILES,Potency
1,O=c1[nH]c(=S)[nH]c2c1CN(Cc1ccc(F)cc1)CC2,inactive
2,CCOc1ccc2nc(NC(=O)c3ccc(OCC4CCCO4)cc3)sc2c1 (stereo not drawn),30.1 µM (active)
3,O=C(O)c1ccc(CNC(=O)c2ccc3c(c2)C(=O)N(Cc2cccnc2)C3=O)cc1,inactive
4,CSc1cccc(NC(=O)CN2C(=O)COc3ccc(S(=O)(=O)N4CCOCC4)cc32)c1,inactive
5,COc1cc(/C=C/C(=O)c2ccc(NS(=O)(=O)c3ccc(C)cc3)cc2)ccc1OC(F)F,inactive
6,O=C1C=CC(=O)N1CCCCCCN1C(=O)C=CC1=O,37.9 µM (active)
7,CCOC(=O)c1c(S(=O)(=O)NCC(=O)Nc2cccc(C)c2C)c(C)n(C)c1C,inactive
8,N#C/C(=N\Nc1ccc(Cl)c(Cl)c1)C(=O)C1CC1,6.01 µM (active)
9,Cc1ccc(NC(=O)Nc2ccc3c(c2)OCO3)c(OC(F)F)c1,inactive
10,COc1ccc(OCC(=O)NC(=S)Nc2ccc(N3CCOCC3)c(Cl)c2)cc1,19 µM (active)
11,N#CC1=C(C2CC2)CC(c2ccccc2)C(C#N)=C1N (stereo not drawn),inactive
12,CCOc1ccc2nc(NC(=O)CS(=O)(=O)c3ccccc3)sc2c1,inactive
13,Cc1cc(Cl)c(S(=O)(=O)N2CCSCC2)cc1OCC(=O)NC1CCCCC1,23.9 µM (active)
14,COc1ccc(-c2nc(CS(=O)CC(=O)NCc3ccccc3)c(C)o2)cc1OC (stereo not drawn),inactive
15,Cn1c2c(c(=O)n(C)c1=O)C(C(F)(F)F)(C(F)(F)F)N=C(c1ccc(Cl)cc1)N2,19 µM (active)
16,CC1CCCCN1C(=O)CSCC(=O)Nc1nc(-c2cccs2)cs1 (stereo not drawn),30.1 µM (active)
17,CCOc1ccccc1NC(=O)CSc1nc2ccccc2c(=O)n1CC1CCCO1 (stereo not drawn),inactive
18,N#C/C(=C\c1ccc(O)c([N+](=O)[O-])c1)c1nc2ccccc2s1,6.75 µM (active)
19,O=C(N/N=C/c1ccc[nH]1)c1sc2ccccc2c1Cl,inactive
20,CNC(=S)n1cnc(N)n1,inactive
21,O=C(Nc1ccncc1)Nc1cc(Cl)ccc1Cl,inactive
22,COc1cc(NS(=O)(=O)c2ccc(NC(=O)c3ccc(F)cc3)cc2)ncn1,inactive
23,CCN(CC)S(=O)(=O)c1cccc(NC(=O)CCSc2ccc(Cl)cc2)c1,30.1 µM (active)
24,O=C(Nc1ccc2nc3n(c(=O)c2c1)CCCCC3)C(=O)N1CCN(c2ccccc2F)CC1,inactive

row,SMILES,Potency
1,Cc1cc(C(=O)NC2CCCc3c2cnn3-c2ccc(C(C)(C)C)cc2)nn1C (stereo not drawn),30.1 µM (active)
2,O=C(NCCCN1CCOCC1)c1ccc2c(c1)N(Cc1ccc(Cl)cc1)C(=O)c1ccccc1S2=O (stereo not drawn),inactive
3,Cc1cccc(OCCCCc2c(C)n[nH]c2C)c1C,30.1 µM (active)
4,COc1ccccc1C(=O)NCCC(=O)Nc1ccc(OC(F)(F)F)cc1,inactive
5,COc1ccc(CCNC2=C(Cl)C(=O)N(CCc3ccc(OC)c(OC)c3)C2=O)cc1OC,21.3 µM (active)
6,CCOc1cc(N2CCOCC2)c(OCC)cc1NC(=O)c1cccc(S(=O)(=O)N2CCOCC2)c1,9.53 µM (active)
7,CC1CCc2c(sc(NC(=O)c3ccco3)c2C(=O)O)C1 (stereo not drawn),inactive
8,O=C(NC1CCOc2ccccc21)c1ccccn1 (stereo not drawn),inactive
9,Cc1cc(-n2c(C)cc(C(=O)CSc3[nH]c(=O)cc(C(F)(F)F)c3C#N)c2C)no1,9.53 µM (active)
10,Fc1cccc(Cl)c1CNCc1cccnc1,inactive
11,CCOc1cc(S(=O)(=O)n2cnc(C)c2)ccc1Cl,inactive
12,COc1ccc(C(=O)c2ccccc2)c2c(O)ccc(C(=O)c3ccccc3)c12,12 µM (active)
13,O=c1c2nncn2c2cccnc2n1CCNc1ncc(C(F)(F)F)cc1Cl,inactive
14,O=[N+]([O-])c1ccc(S(=O)(=O)c2ccccc2)nc1,37.9 µM (active)
15,C=CCNC(=O)c1ccc(NC(=O)C2=CSCCO2)cc1,inactive
16,C=CCOc1c(Cl)cc(CNc2ccc(N(C)C)cc2)cc1OC,inactive
17,CC(=O)Nc1nc(C)c(Oc2ccc(C)cc2)c(=O)[nH]1,inactive
18,CN(C(=O)CN1C(=O)/C(=C/c2ccccc2Cl)SC1=S)C1CCS(=O)(=O)C1 (stereo not drawn),inactive
19,COc1ccc(-c2nnc(NC(=O)c3ccc4c(c3)OCCO4)o2)cc1,inactive
20,COc1ccc(CN2CCCN(C)CC2)c(OC)c1C,inactive
21,CCn1nc(C)c(CN2CCCC(CNS(=O)(=O)c3ccc(OC)cc3)C2)c1C (stereo not drawn),inactive
